Experimental data: the supplement of paper PMC8728848
This is one part of a sample in which the strongest signals are shown more often than they occur.

What was measured:
Assay in all cases: glycan array binding signal (z-score within array); higher = stronger binding
Details in all cases: glycan notation: IUPAC condensed, linker removed
[1] = molecular target: Neu5Ac(a2-3)Gal(b1-4)GlcNAc(b1-2)[Neu5Ac(a2-3)Gal(b1-4)GlcNAc(b1-4)]Man(a1-3)[GlcNAc(b1-4)][Neu5Ac(a2-3)Gal(b1-4)GlcNAc(b1-2)[Neu5Ac(a2-3)Gal(b1-4)GlcNAc(b1-6)]Man(a1-6)]Man(b1-4)GlcNAc(b1-4)GlcNAc
How it was run: (§1)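 Arrays were curated from the Consortium for Functional Glycomics database, 3228 in total, and kept only where the protein sequence was available. Binding is expressed as a within-array Z-score. This score was averaged across arrays of the same protein sequence at different concentrations or buffers and across linkers, and negative values can be read as non-binding.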

[2] = molecular target: Neu5Ac(a2-3)Gal(b1-4)GlcNAc(b1-6)GalNAc
How it was run: as §1

[3] = molecular target: Neu5Ac(a2-3)Gal(b1-4)[Fuc(a1-3)]GlcNAc6S
How it was run: as §1

[4] = molecular target: Neu5Ac(a2-3)Gal6S(b1-4)GlcNAc
How it was run: as §1

[5] = molecular target: Neu5Ac(a2-3)[Neu5Ac(a2-6)]GalNAc
How it was run: as §1

[6] = molecular target: Neu5Ac(a2-6)Gal(b1-4)GlcNAc(b1-2)Man(a1-3)[GlcNAc(b1-4)][Neu5Ac(a2-6)Gal(b1-4)GlcNAc(b1-2)Man(a1-6)]Man(b1-4)GlcNAc(b1-4)GlcNAc
How it was run: as §1

[7] = molecular target: Neu5Ac(a2-6)Gal(b1-4)GlcNAc(b1-2)Man(a1-3)[Neu5Ac(a2-6)Gal(b1-4)GlcNAc(b1-2)Man(a1-6)]Man(b1-4)GlcNAc(b1-4)[Fuc(a1-6)]GlcNAc
How it was run: as §1

[8] = molecular target: Neu5Ac(a2-6)Gal(b1-4)GlcNAc(b1-2)Man(a1-6)[GlcNAc(b1-2)Man(a1-3)]Man(b1-4)GlcNAc(b1-4)GlcNAc
How it was run: as §1

[9] = molecular target: Neu5Gc(a2-3)Gal(b1-3)[Fuc(a1-4)]GlcNAc
How it was run: as §1

[10] = molecular target: Neu5Gc(a2-8)Neu5Gc(a2-6)Gal(b1-4)GlcNAc
How it was run: as §1

B1: Clec18Av1 (Homo sapiens), A5D8T8 (protein)
chain: MLHPETSPGRGHLLAVLLALLGTAWAEVWPPQLQEQAPMAGALNRKESFLLLSLHNRLRSWVQPPAADMRRLDWSDSLAQLAQARAALCGTPTPSLASGLWRTLQVGWNMQLLPAGLVSFVEVVSLWFAEGQRYSHAAGECARNATCTHYTQLVWATSSQLGCGRHLCSAGQAAIEAFVCAYSPRGNWEVNGKTIVPYKKGAWCSLCTASVSGCFKAWDHAGGLCEVPRNPCRMSCQNHGRLNISTCHCHCPPGYTGRYCQVRCSLQCVHGRFREEECSCVCDIGYGGAQCATKVHFPFHTCDLRIDGDCFMVSSEADTYYRARMKCQRKGGVLAQIKSQKVQDILAFYLGRLETTNEVIDSDFETRNFWIGLTYKTAKDSFRWATGEHQAFTSFAFGQPDNHGFGNCVELQASAAFNWNDQRCKTRNRYICQFAQEHISRWGPGS
[1]
  glycan array binding signal (z-score): -0.868
[2]
  glycan array binding signal (z-score): 1.49
[3]
  glycan array binding signal (z-score): -0.818
[4]
  glycan array binding signal (z-score): -0.585
[5]
  glycan array binding signal (z-score): -0.853
[6]
  glycan array binding signal (z-score): -0.604
[7]
  glycan array binding signal (z-score): 3.58
[8]
  glycan array binding signal (z-score): 4.86
[9]
  glycan array binding signal (z-score): -0.646
[10]
  glycan array binding signal (z-score): 0.057
